81 molecules from PubChem BioAssay AID602393 (Broad Institute, 2012) can be followed below.

The structures appear in SMILES notation. The campaign covered roughly 350,000 compounds. About 7,000 (2%) were called active. For the sample, actives were picked, then their nearest neighbours and some compounds at random. Values without a mark were called inactive. Cut-off read from the data, not from the text of the source: active = activation above about 40%; inconclusive = no clear call, values can overlap the other calls; inactive = below that.

This assay in a line: Bmi1 luciferase reporter increase in mESCs, primary screen, esBAF inhibitor project, mouse ES cells, Bmi1 luciferase knock-in, single point (AID 602393).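 Note: 0% = median of the plate's neutral control wells and 100% = double that signal; a rise in the Bmi1 reporter signal indicates esBAF inhibition.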 The note with it: 24 h, at 12.5 µM, hits give high values, 100% = twice the neutral-well signal.
Consider `C[C@@H]1CN([C@@H](C)CO)S(=O)(=O)c2ccc(C#C[C@@H](C)O)cc2O[C@@H]1CN(C)C(=O)Cc1ccccn1`, for which the reporter increase is 1.02%.

Consider `O=C(O)C1CC=CCC1C(=O)NCCc1ccccc1` (stereo unspecified), for which the reporter increase was -11%.

As to `O=C(C[C@H]1CC[C@@H](NC(=O)Cc2ccccn2)[C@H](CO)O1)NCCc1ccccc1`, the reporter increase was 3.63%.

As for `CC(C)(C)OC(=O)N1CCC(C(=O)Nc2cccc(C(=O)NCCc3ccccc3)c2)CC1`, the reporter increase is 24.1%.

As to `C[C@H]1CCCCO[C@H](CN(C)C(=O)NC2CCCCC2)[C@@H](C)CN([C@@H](C)CO)C(=O)c2cc(NC(=O)Nc3ccc4c(c3)OCO4)ccc2O1`, the reporter increase is 44.8% (active).

In the case of `CCc1c(C)nc2cc(-c3cccs3)[nH]n2c1=O`, the reporter increase is 48.4% (active).

As for `O=C(C[C@@H]1CC[C@@H]2[C@H](COC[C@H](O)CN2Cc2cccc(C(F)(F)F)c2)O1)NCc1ccc(F)cc1`, the reporter increase is -1.09%.

In the case of `C[C@@H]1CN([C@@H](C)CO)C(=O)Cc2cc(NC(=O)CCN3CCOCC3)ccc2O[C@@H]1CN(C)C(=O)Nc1cccc2ccccc12`, the reporter increase is -0.153%.

In the case of `CCCn1c(=N)n(CC(=O)c2ccc(Cl)c(Cl)c2)c2ccccc21`, the reporter increase is 3.54%.

Regarding `CCCNC(=O)N(C)C[C@H]1Oc2cc(-c3ccncc3)ccc2S(=O)(=O)N([C@H](C)CO)C[C@@H]1C`, the reporter increase is 6.74%.

On to `Cc1nn(C(=O)c2ccoc2C)c(N)c1-c1ccccc1`, for which the reporter increase was 78.5% (active).

In the case of `CCCNC(=O)[C@H]1[C@H](CO)[C@H]2Cn3c(ccc(C4=CCCC4)c3=O)[C@H]2N1C(=O)CC1CC1`, the reporter increase was -1.14%.

For `C/C=C/c1ccc([C@H]2[C@@H](CO)N(C(=O)Cc3ccncc3)[C@@H]2CNC(C)=O)cc1`, the reporter increase was -0.088%.

As to `COc1ccc(S(=O)(=O)Nc2ccc3c(c2)C(=O)N([C@@H](C)CO)C[C@@H](C)[C@H](CN(C)Cc2ccc(C(F)(F)F)cc2)OCCCC[C@@H](C)O3)cc1`, the reporter increase was -1.52%.

On to `Cc1ccnc(NC(=O)CNC(=O)c2ccccc2)c1`, for which the reporter increase is 20.5%.

In the case of `O=C(COc1ccccc1Cl)N1CCCCCCC1`, the reporter increase was 5.02%.

With `COc1cc(Cl)ccc1OCc1cc(C(=O)N(C)CCc2c(C)n[nH]c2C)no1`, the reporter increase was 14.1%.

As to `O=C(NNC(=S)NC1CCCCC1)c1ccccc1Cl`, the reporter increase is 12.8%.

For the molecule `CN1CCN(C(=O)C[C@H]2C[C@@H]3c4cc(NC(=O)NC5CCCC5)ccc4O[C@@H]3[C@@H](CO)O2)CC1`, the reporter increase was -0.346%.

Regarding `Cc1ccn(CCC(=O)N2c3ccccc3CC2C)n1` (stereo unspecified), the reporter increase is 0.95%.

Take `CCCNC(=O)N1C[C@@H](O)COC[C@H]2O[C@H](CC(=O)N3CCC(Cc4ccccc4)CC3)CC[C@@H]21`: the reporter increase is 8.61%.

In the case of `COc1ccc(-c2nc3ccccc3c(=O)n2CCc2ccc(O)cc2)cc1`, the reporter increase was 9.53%.

As to `Cc1cccc(S(=O)(=O)N2C[C@H]3[C@@H](c4ccccc42)[C@H](CO)N3Cc2ccc3c(c2)OCO3)c1`, the reporter increase is -3.41%.

Consider `O=C(c1cc(COc2cccc(C(F)(F)F)c2)on1)N1CCSCC1`, for which the reporter increase was -2.92%.

With `COc1ccccc1S(=O)(=O)Nc1ccc2c(c1)C(=O)N(C)C[C@H](OC)[C@H](C)CN[C@H](C)CO2`, the reporter increase is -6.13%.

Regarding `COc1ccccc1N1CCN(/N=C/c2ccc(O)cc2O)CC1`, the reporter increase is 60.9% (active).

As to `CCC(=O)N1C[C@H](C)[C@H](OC)CN(C)C(=O)c2ccc(NC(=O)c3cnccn3)cc2OC[C@@H]1C`, the reporter increase was -10.3%.

Take `O=c1cc(Cn2nnc(-c3ccc(Cl)cc3)n2)nc2sccn12`: the reporter increase is 7.92%.

In the case of `O=S(=O)(c1ccc(SCc2ccccc2)nc1)N1CCCCCC1`, the reporter increase was 8.09%.

For the molecule `Cc1nc2ccccc2c(-c2ccccc2)c1C(=O)c1ccccc1`, the reporter increase was -1.09%.

Consider `CCn1c(SCC(=O)Nc2nccs2)nnc1-c1ccncc1`, for which the reporter increase was -8.57%.

With `OCCCN1c2ccccc2Nc2nnc(-c3ccccc3)cc21`, the reporter increase is 45.3% (active).

As for `COc1ccc(-c2cn3ccc(C)cc3n2)cc1`, the reporter increase is -61.7%.

Consider `COc1ccccc1-c1cc(C(=O)N2CCCCC2)no1`, for which the reporter increase was 52.4% (active).

On to `CC1CCN(C(NC(=O)c2ccco2)C(=O)c2ccccc2)CC1` (stereo unspecified), for which the reporter increase was -0.711%.

On to `COc1ccc(Cc2nnc(NC(=O)c3cc(OC)c(OC)c(OC)c3)s2)cc1OC`, for which the reporter increase was -8.39%.

Turning to `O=C(CN1C(=O)COc2ccccc21)Nc1ccc(F)cc1`, the reporter increase was 72.1% (active).

In the case of `C[C@@H]1CCCCO[C@H](CN(C)C(=O)CCCN(C)C)[C@H](C)CN([C@H](C)CO)C(=O)c2cc(NC(=O)CCC(F)(F)F)ccc2O1`, the reporter increase is -8.36%.

`NS(=O)(=O)c1ccc2nc(NC(=O)C3=COCCO3)sc2c1`: the reporter increase was -2.59%.

With `Cc1ccc(S(=O)(=O)Nc2cccc3c2O[C@@H](CN(C)C(=O)Nc2ccccc2)[C@H](C)CN([C@@H](C)CO)C3=O)cc1`, the reporter increase was -4.19%.

Consider `CO[C@@H]1CN(C)C(=O)c2cc(NC(=O)C3CCCC3)ccc2OC[C@@H](C)N(Cc2ccc(F)cc2)C[C@H]1C`, for which the reporter increase was 8.36%.

As to `COc1ccccc1/C=N/Nc1nc(C)c(C(C)=O)s1`, the reporter increase was 43.3% (active).

Consider `CCN(CC)c1ccc(C(=O)OCC(=O)c2ccco2)cc1`, for which the reporter increase is 69.5% (active).

For `O=C(NNC(=O)c1csc(-c2cccnc2)n1)Nc1ccc(Cl)cc1`, the reporter increase is 0.726%.

In the case of `COc1cccc(C(=O)NNS(=O)(=O)c2ccc(F)cc2)c1`, the reporter increase is -2.92%.

Turning to `O=C(Cc1ccc(F)cc1)N/N=C/c1ccc2c(c1)OCO2`, the reporter increase is 52.6% (active).

With `C[C@H](CO)N1C[C@H](C)[C@H](CN(C)C(=O)c2ccncc2)Oc2cc(C#CC3(O)CCCC3)ccc2S1(=O)=O`, the reporter increase is 2.01%.

Regarding `Cc1ccc2nc(/C(C#N)=C\c3ccc(OC(=O)c4cccs4)cc3)[nH]c2c1`, the reporter increase was 113% (active).

As for `C[C@H]1CCCCO[C@@H](CN(C)Cc2ccc3c(c2)OCO3)[C@@H](C)CN([C@@H](C)CO)C(=O)c2cc(NS(=O)(=O)c3ccc(F)cc3)ccc2O1`, the reporter increase was 3.56%.

On to `COCC(=O)N(C)C[C@@H]1Oc2cc(C3=CCCC3)ccc2S(=O)(=O)N([C@@H](C)CO)C[C@H]1C`, for which the reporter increase was 0.332%.

Consider `COc1ccc(NC(=O)N(C)C[C@H]2Oc3ccc(NC(=O)Cc4cn(C)c5ccccc45)cc3CC(=O)N([C@@H](C)CO)C[C@H]2C)cc1`, for which the reporter increase is -1.83%.

Take `CCOC(=O)c1c(C)oc(C)c(C(=O)OCC)c1=O`: the reporter increase was -9.85%.

On to `O=c1oc(-c2ccco2)nc2sc3c(c12)CCCCC3`, for which the reporter increase is 57.3% (active).

`COc1cccc(C(=O)Nc2ccc3c(c2)C(=O)N(C)[C@@H]2CC[C@H](CC(=O)NCCCN4CCOCC4)O[C@H]2CO3)c1`: the reporter increase is 6.81%.

As for `FC(F)(F)c1ccnc(Oc2ccc(C3=NCCS3)cc2)c1`, the reporter increase was 45.6% (active).

As for `O=C(NCCCn1ccnc1)c1cc(Br)c(Br)s1`, the reporter increase was -10.5%.

Regarding `Cc1ccc(Cc2c(-c3ccccc3)nc3ccc(Cl)cn23)cc1`, the reporter increase is 21%.

With `O=C(C[C@H]1C=C[C@H](NC(=O)Nc2ccc(C(F)(F)F)cc2)[C@@H](CO)O1)NCCN1CCCC1`, the reporter increase is 3.94%.

On to `COc1ccc(S(=O)(=O)Nc2cccc3c2O[C@@H](CN(C)C(=O)NC(C)C)[C@H](C)CN([C@@H](C)CO)C3=O)cc1`, for which the reporter increase is -7.18%.

For `O=C(NC1CCCC1)[C@H]1[C@H](CO)[C@H]2Cn3c(ccc(-c4ccccc4F)c3=O)[C@@H]1N2C(=O)CC1CC1`, the reporter increase was -2.95%.

As to `COc1cc(NC(=O)c2ccc(-c3csc(C)n3)cc2)c(OC)cc1Cl`, the reporter increase was 23.9%.

Consider `CC(=O)c1c(C)[nH]c(C(=O)OCC(=O)Nc2c(C)cccc2C)c1C`, for which the reporter increase was -23.7%.

Regarding `C[C@H](CO)N1C[C@H](C)[C@@H](CN(C)C(=O)Nc2ccccc2)Oc2ncc(C3=CCCC3)cc2C1=O`, the reporter increase is 1.19%.

Take `C[C@@H]1CN([C@@H](C)CO)C(=O)c2cc(C#CCc3ccccc3)cnc2O[C@@H]1CN(C)C(=O)C1CCOCC1`: the reporter increase was -0.454%.

For the molecule `C/C(=C\C(=O)c1cccnc1)Nc1ccc(C)c(C)c1`, the reporter increase was 64.2% (active).

`Cc1ccc(CN(C)C[C@H]2OCc3cn(nn3)CCCC(=O)N([C@@H](C)CO)C[C@H]2C)cc1`: the reporter increase is 3.63%.

Regarding `CCOC(=O)CSc1nnc(CNc2ccc(F)cc2)o1`, the reporter increase was 4.3%.

`COc1ccc(Cc2nnc(NC(=O)c3ccc(OC)cc3OC)s2)cc1`: the reporter increase was 60.8% (active).

Take `CC(C)CC#Cc1cnc2c(c1)C(=O)N([C@@H](C)CO)C[C@@H](C)[C@@H](CN(C)S(=O)(=O)c1cccs1)O2`: the reporter increase was -1.12%.

As for `CCCNC(=O)N1[C@H](CNC(C)=O)[C@@H](c2ccc(C3=CCCC3)cc2)[C@@H]1CO`, the reporter increase was 2.55%.

Take `COc1ccc(C2CC(=O)NC(=O)C2)cc1`: the reporter increase is -4.89%.

For `COc1cccc(NC(=O)COc2cccnc2[N+](=O)[O-])c1`, the reporter increase is 20%.

For `CCc1c(C)sc(NC(=O)c2cccs2)c1C(N)=O`, the reporter increase was 57.1% (active).

As to `CC(OC(=O)CN1C(=O)c2ccccc2C1=O)C(=O)c1ccccc1` (stereo unspecified), the reporter increase was -0.946%.

Take `CC(C)NC(=O)N(C)C[C@H]1Oc2ncc(C#CC3(O)CCCC3)cc2C(=O)N([C@H](C)CO)C[C@@H]1C`: the reporter increase was 0.475%.

For the molecule `Cc1ccccc1CSc1nnc(-c2cccnc2)n1N`, the reporter increase was 17.5%.

Take `COc1ccccc1C(=O)Nc1ccc2c(c1)C(=O)N(C)C[C@@H](OC)[C@@H](C)CN(CC1CC1)[C@@H](C)CO2`: the reporter increase is 2.64%.

As to `C[C@@H]1CN([C@H](C)CO)C(=O)c2cc(-c3ccccc3F)cnc2O[C@H]1CN(C)C(=O)NC1CCCCC1`, the reporter increase is -2.88%.

`COC(=O)c1cc(OC)c(OC)cc1NC(=O)CSc1ccc(C)cc1`: the reporter increase is -15.9%.

As for `COc1ccc(S(=O)(=O)N(C)C[C@H]2Oc3ccc(NC(=O)Nc4c(C)noc4C)cc3C(=O)N([C@@H](C)CO)C[C@@H]2C)cc1`, the reporter increase was -2.46%.

As to `Clc1cccc(Cl)c1Cn1nnc(-c2cccs2)n1`, the reporter increase was 69.1% (active).
